Records with an inconclusive call do not appear. A call without a number means that no potency is given here. Values without a mark were called inactive. Active and inactive are the calls of the source. The call rests on the fitted dose curve; in most records, active means well fitted cell-killing curve with a large enough effect in the repeat runs; inconclusive means weak or mixed curves, or effect the other way; inactive means flat fitted curve, though single readings scatter.
Key:
[1] = cAMP Responsive Elements (CRE) small molecule antagonists, cell-based qHTS assay: qHTS cell viability counter screen (AID 2060913); further: nearly all actives have a fitted effect of over 40% in size
How it was run: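 HEK293T CRE-bla, 2,000 cells/well, 18 h preincubation; cpd in DMSO + NKH477 0.25 uM final, 3 h 37 C/5% CO2; LiveBLAzer 2 h RT, then CellTiter-Glo 30 min RT, luminescence.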

[2] = cAMP Responsive Elements (CRE) small molecule agonists, cell-based qHTS assay: qHTS cell viability counter screen (AID 2060914); further: nearly all actives have a fitted effect of over 50% in size
How it was run: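 In the same wells as the reporter read, viability of CRE-bla HEK 293T cells was quantified by CellTiter-Glo luminescence after a 3 h compound exposure.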
Potency means the concentration at half of the fitted maximal effect.

Row | SMILES | Potency [1] | Potency [2] | viability change, negative = cytotoxic [1] | activity change, negative = cytotoxicity [2]
1 | O=C(O)c1cc(C(=O)O)cc(S(=O)(=O)O)c1 | inactive | inactive |  | 
2 | O=C(/C=C/c1ccccc1)NCCO | inactive | inactive |  | 
3 | Nc1cc([N+](=O)[O-])cc(Cl)c1O | inactive | inactive |  | 
4 | CN1CCN(C)CC1 | inactive | inactive |  | 
5 | COC(=O)CSc1cc(N=c2sc(=O)n3n2CCCC3)c(F)cc1Cl | inactive | inactive |  | 
6 | CC(C)CC(C)CC(C)CC(C)COC(=O)c1ccccc1C(=O)OCC(C)CC(C)CC(C)CC(C)C (centres undefined) | inactive | inactive |  | 
7 | Cc1ccc(O)c(C(=O)c2ccccc2)c1 | inactive | inactive |  | 
8 | CCCS(=O)c1ccc2nc(NC(=O)OC)[nH]c2c1 (centres undefined) | inactive | inactive |  | 
9 | Cc1c(-c2ccc(O)cc2)n(Cc2ccc(OCCN3CCCCCC3)cc2)c2ccc(O)cc12 | inactive | inactive |  | 
10 | CCCCOCCOC(=O)CCCCCCCCC(=O)OCCOCCCC | inactive | inactive |  | 
11 | O=c1[nH][nH]c(=O)c2cc([N+](=O)[O-])ccc12 | inactive | inactive |  | 
12 | O=C(c1cc(O)c(O)c(O)c1)c1ccc(O)c(O)c1O | inactive | inactive |  | 
13 | c1ccc2c(c1)ccc1ccccc12 | inactive | inactive |  | 
14 | CC1CCC(C(C)(C)S)C(=O)C1 (centres undefined) | inactive | inactive |  | 
15 | Cn1ccnc1 | inactive | inactive |  | 
16 | N[C@@H](CCC(=O)Nc1ccc([N+](=O)[O-])cc1)C(=O)O | inactive | inactive |  | 
17 | COc1ccc(CCN(C)CCCC(C#N)(c2ccc(OC)c(OC)c2)C(C)C)cc1OC (centres undefined) | inactive | inactive |  | 
18 | C=CC(C)(C)C | inactive | inactive |  | 
19 | c1cnc2c(n1)CCCC2 | inactive | inactive |  | 
20 | CCC(C(=O)NC(=O)NC(C)=O)c1ccccc1 (centres undefined) | inactive | inactive |  | 
21 | CCCCCC | inactive | inactive |  | 
22 | Cc1cc(Nc2ccc(O)cc2)ccc1N | inactive | inactive |  | 
23 | CCc1ccc(CCOc2ccc(CC3SC(=O)NC3=O)cc2)nc1 (centres undefined) | inactive | inactive |  | 
24 | C[C@@H]1[C@H](O)[C@@H](C)/C=C/C=C\C=C\C=C\C=C\C=C\C=C\[C@H](O[C@@H]2O[C@H](C)[C@@H](O)[C@H](N)[C@@H]2O)C[C@@H]2O[C@](O)(C[C@@H](O)C[C@@H](O)[C@H](O)CC[C@@H](O)C[C@@H](O)CC(=O)O[C@H]1C)C[C@H](O)[C@H]2C(=O)O (stereo in doubt) | inactive | inactive |  | 

Row | SMILES | Potency [1] | Potency [2] | viability change, negative = cytotoxic [1] | activity change, negative = cytotoxicity [2]
25 | C=C(C)C(=O)OC1CC(C)CC(C)(C)C1 (centres undefined) | inactive | inactive |  | 
26 | Cl/C(=C\n1cncn1)c1ccc(Cl)cc1Cl | inactive | inactive |  | 
27 | COC(OC)C(C)c1ccccc1 (centres undefined) | inactive | inactive |  | 
28 | COc1ccc2cc(CCC(C)=O)ccc2c1 | inactive | inactive |  | 
29 | NC(=O)OCC(COC(N)=O)c1ccccc1 | inactive | inactive |  | 
30 | Cc1c[nH]c(=S)[nH]c1=O | inactive | inactive |  | 
31 | CC1(C)[C@@H](OC(=O)CCC(=O)O)CC[C@]2(C)[C@H]3C(=O)C=C4[C@@H]5C[C@@](C)(C(=O)O)CC[C@]5(C)CC[C@@]4(C)[C@]3(C)CC[C@@H]12 | inactive | inactive |  | 
32 | CCCCCC/C=C/CCCCCCCC(=O)O | inactive | inactive |  | 
33 | CN(C)CCOC(=O)C(c1ccccc1)C1(O)CCCC1 (centres undefined) | inactive | inactive |  | 
34 | CC(C)C(C)(C)C(C)(C)C(C)(C)S | inactive | inactive |  | 
35 | Nc1ccc(NC(=O)c2ccc(N)cc2)cc1 | inactive | inactive |  | 
36 | C(=C(c1ccccc1)c1ccccc1)c1ccccc1 | inactive | inactive |  | 
37 | O=P(c1ccccc1)(c1ccccc1)c1ccccc1 | inactive | inactive |  | 
38 | COc1ccc(C(=O)Nc2nc3ccccc3c(NCc3ccccc3)c2C#N)cc1 | inactive | inactive |  | 
39 | O=S1(=O)OC(c2ccc(O)cc2)(c2ccc(O)cc2)c2ccccc21 | inactive | inactive |  | 
40 | O=C(OCC1CCC2OC2C1)C1CCC2OC2C1 (centres undefined) | inactive | inactive |  | 
41 | NCc1ccccc1Sc1ccccc1CO | inactive | inactive |  | 
42 | N#CCc1ccccc1[N+](=O)[O-] | inactive | inactive |  | 
43 | CCC1(c2cnc[nH]2)Cc2ccccc2C1 | inactive | inactive |  | 
44 | NC(=O)N1c2ccccc2CC(=O)c2ccccc21 | inactive | inactive |  | 
45 | CCc1cccc2c(CCO)c[nH]c12 | inactive | inactive |  | 
46 | COC(=O)c1cc(Cl)ccc1OC | inactive | inactive |  | 
47 | c1ccc2cc3ccccc3cc2c1 | inactive | inactive |  | 
48 | Cc1nc(C)nc(N2C[C@@H](C)N(c3ccnc([C@@H](C)O)n3)[C@@H](C)C2)n1 | inactive | inactive |  | 

Row | SMILES | Potency [1] | Potency [2] | viability change, negative = cytotoxic [1] | activity change, negative = cytotoxicity [2]
49 | COC(=O)c1ccc(O)cc1 | inactive | inactive |  | 
50 | O=S(=O)(O)c1cccc(S(=O)(=O)O)c1 | inactive | inactive |  | 
51 | O=C(O)c1ccccc1C(c1ccc(O)cc1)c1ccc(O)cc1 | inactive | inactive |  | 
52 | c1ccsc1 | inactive | inactive |  | 
53 | CCOC(=O)/C=C/c1ccccc1 | inactive | inactive |  | 
54 | C[C@]12CCC(=O)C=C1C=C[C@@H]1[C@@H]2CC[C@@]2(C)[C@H]1CC[C@@]21CCC(=O)O1 | inactive | inactive |  | 
55 | CCCOC(=O)c1cc(O)c(O)c(O)c1 | inactive | inactive |  | 
56 | C=C(C)C(=O)OCC(O)CO (centres undefined) | inactive | inactive |  | 
57 | CC(C(O)c1ccc(O)cc1)N1CCC(Cc2ccccc2)CC1 (centres undefined) | inactive | inactive |  | 
58 | CCCN1CCCC[C@H]1C(=O)Nc1c(C)cccc1C | inactive | inactive |  | 
59 | CCCCOCC | inactive | inactive |  | 
60 | O[Si](c1ccccc1)(c1ccccc1)c1ccccc1 | inactive | inactive |  | 
61 | Brc1ccc(Oc2ccc(Br)cc2)cc1 | inactive | inactive |  | 
62 | CC(=O)[O][Al] | inactive | inactive |  | 
63 | CCOC(=O)c1ccc(C)cc1 | inactive | inactive |  | 
64 | CCN(Cc1ccccc1)c1ccccc1 | inactive | inactive |  | 
65 | CC(=O)O[C@]1(C(C)=O)CC[C@H]2[C@@H]3C[C@H](C)C4=CC(=O)CC[C@]4(C)[C@H]3CC[C@@]21C | inactive | inactive |  | 
66 | C=C/C=C/C=C/CCCCC |  |  | -0.548% [at 18.9 µM] | -22.6% [at 18.9 µM]
67 | CC/C=C\CC1=C(C)CCC1=O | inactive | inactive |  | 
68 | CN(C)CCOC(c1ccccc1)c1ccc(Br)cc1 (centres undefined) | inactive | inactive |  | 
69 | CC(C)=CCC1C(=O)N(c2ccccc2)N(c2ccccc2)C1=O | inactive | inactive |  | 
70 | O=S(=O)(O)c1cccc2ccccc12 | inactive | inactive |  | 
71 | CN(C)c1ccc(C(=N)c2ccc(N(C)C)cc2)cc1 | inactive | inactive |  | 
72 | CC1(C)C2=CCCC(C)(C)[C@]23CC[C@H]1C3 | inactive | inactive |  | 

Row | SMILES | Potency [1] | Potency [2] | viability change, negative = cytotoxic [1] | activity change, negative = cytotoxicity [2]
73 | C=C(C)C1CC=C(C)C(O)C1 (centres undefined) | inactive | inactive |  | 
74 | Oc1cc2ccccc2c2ccccc12 | 13.7 µM (active) | 13.7 µM (active) |  | 
75 | CC(C)CC(C)(O)C#CC(C)(O)CC(C)C (centres undefined) | inactive | inactive |  | 
76 | COC(=O)OC | inactive | inactive |  | 
77 | CC(CCO)CCCC(C)(C)O (centres undefined) | inactive | inactive |  | 
78 | NCCO | inactive | inactive |  | 
79 | C=C1CC[C@H]2C[C@@H]1C2(C)C | inactive | inactive |  | 
80 | CC(C)CCOCc1ccccc1 | inactive | inactive |  | 
81 | CS(C)=O | inactive | inactive |  | 
82 | CCCCOCCOCCOCCO | inactive | inactive |  | 
83 | CC(=O)CC/C=C(\C)CCC=C(C)C | inactive | inactive |  | 
84 | CC1=CC(C)(C)Nc2ccccc21 | inactive | inactive |  | 
85 | CCN1CCC[C@H]1CNC(=O)c1c(O)c(Cl)cc(Cl)c1OC | inactive | inactive |  | 
86 | O=C(O)C[C@H](NC(=O)OCc1ccccc1)C(=O)O | inactive | inactive |  | 
87 | COC(=O)c1ccccc1C(=O)c1ccc(OCCN2CCCCC2)cc1 | inactive | inactive |  | 
88 | CNCc1ccccc1 | inactive | inactive |  | 
89 | Cc1c(C)c2c(c(C)c1OC(=O)CCC(=O)OCCO)CC[C@@](C)(CCC[C@H](C)CCC[C@H](C)CCCC(C)C)O2 | inactive | 26.6 µM (active) |  | 
90 | CCCCOC(=O)CC | inactive | inactive |  | 
91 | BrCc1cccc(Oc2ccccc2)c1 | inactive | inactive |  | 
92 | CCOC(OCC)OCC | inactive | inactive |  | 
93 | CC(C)NC[C@@H](O)COc1ccc(CC(N)=O)cc1 | inactive | inactive |  | 
94 | c1ccc(CCCc2ccncc2)cc1 | inactive | inactive |  | 
95 | Cc1cc(C)c(C(=O)O)c(C)c1 | inactive | inactive |  | 
96 | CC1(C)S[C@@H]2[C@H](NC(=O)COc3ccccc3)C(=O)N2[C@H]1C(=O)O | inactive | inactive |  | 

Row | SMILES | Potency [1] | Potency [2] | viability change, negative = cytotoxic [1] | activity change, negative = cytotoxicity [2]
97 | CCCc1ccc(OC)cc1 | inactive | inactive |  | 
98 | C[Si]1(C)O[Si](C)(C)O[Si](C)(C)O1 | inactive | inactive |  | 
99 | Clc1ccc(Cn2c(CN3CCCC3)nc3ccccc32)cc1 | inactive | inactive |  | 
100 | C=CCOC(=O)CCC1CCCCC1 | inactive | inactive |  | 
101 | CCCCCCCCOCCCN | inactive | inactive |  | 
102 | Cc1cccc(N)n1 | inactive | inactive |  | 
103 | O=C(O)c1snc(Cl)c1Cl | inactive | inactive |  | 
104 | CC1=CC2C3CC(C=C3C)C2C1 (centres undefined) | inactive | inactive |  | 
105 | NC(=O)CCCCC(N)=O | inactive | inactive |  | 
106 | CCCCCCCCCCCCC1CO1 (centres undefined) | inactive | inactive |  | 
107 | CC(C)CC(=O)OCc1ccccc1 | inactive | inactive |  | 
108 | OCCC(F)(F)C(F)(F)C(F)(F)C(F)(F)C(F)(F)C(F)(F)F | inactive | inactive |  | 
109 | CC1=C(O)C(=O)OC1C (centres undefined) | inactive | inactive |  | 
110 | O=[N+]([O-])c1ccc(Nc2ccc(Nc3ccccc3)c(S(=O)(=O)O)c2)c([N+](=O)[O-])c1 | inactive | inactive |  | 
111 | O[C@@H](COc1cccc2ncccc12)CN1CCN(C2c3ccccc3[C@@H]3[C@H](c4ccccc42)C3(F)F)CC1 (some centres undefined) | inactive | inactive |  | 
112 | C=C(C)C(=O)OCC(C)O (centres undefined) | inactive | inactive |  | 
113 | [Cl][Au]([Cl])[Cl] | inactive | inactive |  | 
114 | C#CC(O)CCC (centres undefined) | inactive | inactive |  | 
115 | CN1CCN(c2ccccc2/C=C2\SCCN(c3ccc(Cl)c(Cl)c3)C2=O)CC1 | inactive | inactive |  | 
116 | O=C1NCCN1CCO | inactive | inactive |  | 
117 | FC1(F)C(F)(F)C(F)(F)C2(F)C(F)(F)C(F)(F)C(F)(F)C(F)(F)C2(F)C1(F)F (centres undefined) | inactive | inactive |  | 

Reference: PubChem BioAssay (Tox21)
